# NCOA1 inh – SRC1 coactivator transcriptional activity inhibitors, primary screen, cell-based, luminescence; HEK293 GAL4-SRC1 luciferase reporter; Nuclear receptor coactivator 1 (Homo sapiens), Q15788; actives 0.12% (n = 360,000); inhibition, % at 3.6 µM;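 active = inhibition above the campaign mean plus 3 SD, with each screening campaign given its own cutoff, cut at about 60% in these data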;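 also: 0% = DMSO treated cells and 100% = gossypol at 36 µM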
# GalR3 antagonist – GalR3 antagonists in HEK293 cells, primary screen, cell-based, fluorescence readout. actives 0.44% (n = 360,000). HEK293 GalR3-CNG cAMP membrane potential fluorescence; galR3 body fused to GalR1 C-terminus. Galanin receptor type 3 (Homo sapiens), O60755. inhibition, % at 3 µM;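 active = inhibition above the screen-wide average plus 3 SD, cut at about 13% in these data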;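 also: forskolin and galanin both at EC90 stimulate the cells; cAMP rise reported by CNG channel membrane potential dye signal; 0% = forskolin plus galanin with DMSO and 100% = forskolin alone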
# NCOA3 inh – SRC3 coactivator transcriptional activity inhibitors, primary screen, cell-based, luminescence; AID 588352, 2011; inhibition, % at 3.6 µM; Nuclear receptor coactivator 3 (Homo sapiens), Q9Y6Q9; HEK293 GAL4-SRC3 luciferase reporter; actives 0.17% (n = 360,000);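 active = inhibition above a per-campaign cutoff, the mean of all compounds plus 3 SD, cut at about 60% in these data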;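 also: 0% = DMSO-treated cells and 100% = gossypol-treated cells at 36 µM; higher means less SRC3-driven luciferase light from the GAL4 reporter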
# NR5A2 inv ag – LRH-1 (NR5A2) inverse agonists, primary screen, cell-based, luminescence, HEK293T, StAR-luciferase reporter; inhibition, % at 3.6 µM; Nuclear receptor subfamily 5 group A member 2 (Homo sapiens), O00482; LRH-1 transfected, 24 h; actives 0.13% (n = 360,000); AID 602396, 2012;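 active = inhibition above the mean inhibition of all tested compounds plus 3 SD, cut at about 73% in these data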;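 also: 0% = DMSO wells and 100% = reporter-only cells lacking LRH-1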
# SRC2 inh – inhibition of GAL4-SRC2 driven luciferase reporter, primary screen, SRC2 inhibitor project, cell-based, luminescence; inhibition, % at 9 µM; actives 0.17% (n = 370,000); AID 651957, 2012; Nuclear receptor coactivator 2 (Homo sapiens), Q15596; HEK293 GAL4-SRC2 luciferase reporter;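 active = inhibition above the mean inhibition of all tested compounds plus 3 SD, set per campaign, cut at about 52% in these data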;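 also: 0% = DMSO treated cells and 100% = cells given Gossypol at 36 µM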
# Target sequence (Q15596 whole entry, looked up, the tested form may be a part): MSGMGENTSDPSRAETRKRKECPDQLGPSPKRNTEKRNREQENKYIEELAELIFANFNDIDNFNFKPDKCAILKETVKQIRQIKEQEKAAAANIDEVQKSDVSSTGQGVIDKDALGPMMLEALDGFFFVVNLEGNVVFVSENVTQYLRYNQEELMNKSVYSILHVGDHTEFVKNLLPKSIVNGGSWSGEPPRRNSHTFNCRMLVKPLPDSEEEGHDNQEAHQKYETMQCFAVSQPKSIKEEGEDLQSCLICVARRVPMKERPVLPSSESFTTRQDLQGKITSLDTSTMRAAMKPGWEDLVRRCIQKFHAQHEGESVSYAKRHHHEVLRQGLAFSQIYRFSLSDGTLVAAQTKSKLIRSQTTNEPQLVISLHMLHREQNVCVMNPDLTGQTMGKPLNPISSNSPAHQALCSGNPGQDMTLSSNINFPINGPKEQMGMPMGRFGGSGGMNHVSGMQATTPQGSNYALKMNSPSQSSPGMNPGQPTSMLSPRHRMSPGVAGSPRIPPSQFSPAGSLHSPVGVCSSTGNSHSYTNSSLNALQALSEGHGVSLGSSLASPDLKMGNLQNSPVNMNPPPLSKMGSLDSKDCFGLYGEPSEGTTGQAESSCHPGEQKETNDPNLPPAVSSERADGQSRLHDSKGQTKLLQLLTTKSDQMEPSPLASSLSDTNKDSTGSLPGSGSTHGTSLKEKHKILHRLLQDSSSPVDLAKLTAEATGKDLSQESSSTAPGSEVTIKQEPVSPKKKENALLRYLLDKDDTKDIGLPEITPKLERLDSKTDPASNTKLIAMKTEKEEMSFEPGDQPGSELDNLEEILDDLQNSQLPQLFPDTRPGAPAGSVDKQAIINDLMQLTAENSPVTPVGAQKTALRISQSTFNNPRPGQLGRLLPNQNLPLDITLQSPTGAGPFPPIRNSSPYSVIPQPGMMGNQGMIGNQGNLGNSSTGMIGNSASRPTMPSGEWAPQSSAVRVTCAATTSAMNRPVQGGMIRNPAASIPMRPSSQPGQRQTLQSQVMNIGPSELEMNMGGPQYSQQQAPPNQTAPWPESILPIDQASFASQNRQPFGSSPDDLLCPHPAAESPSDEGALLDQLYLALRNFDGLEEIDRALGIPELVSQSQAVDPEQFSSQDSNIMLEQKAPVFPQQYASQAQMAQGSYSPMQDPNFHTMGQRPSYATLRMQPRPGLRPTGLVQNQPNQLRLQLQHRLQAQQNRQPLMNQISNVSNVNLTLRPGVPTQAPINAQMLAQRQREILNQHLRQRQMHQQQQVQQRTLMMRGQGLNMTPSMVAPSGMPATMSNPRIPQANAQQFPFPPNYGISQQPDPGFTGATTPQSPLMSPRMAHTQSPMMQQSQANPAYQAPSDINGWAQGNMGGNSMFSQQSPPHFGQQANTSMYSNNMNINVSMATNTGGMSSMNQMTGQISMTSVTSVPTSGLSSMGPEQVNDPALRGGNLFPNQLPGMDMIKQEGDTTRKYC
# NR2F2 inh – NR2F2 transcriptional activity inhibitors, primary screen, cell-based, luciferase reporter, HEK293T, luminescence. AID 686940, 2013. inhibition, % at 8.6 µM. COUP transcription factor 2 (Homo sapiens), P24468. actives 0.7% (n = 370,000). HEK293T NGFI-A luciferase reporter;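 active = inhibition above a per-plate cutoff, mean inhibition of test wells between control levels plus 3 SD, cut at about 38% in these data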;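 also: cells cotransfected with COUP-TFII expression vector driving the NGFI-A reporter; 0% = median of COUP-TF2 test wells and 100% = reporter-only cells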
# VP16 Luc counter – Gal4-VP16 luciferase reporter inhibitors, counter-screen for COUP-TFII antagonist project, cell-based, luminescence, HEK293. actives 25% (n = 2,500). shares compounds with NR2F2 inh. inhibition, % at 8.5 µM; in the data active = inhibition above about 13%
# NR2F2 inh conf – NR2F2 transcriptional activity inhibitors, confirmation, cell-based, luciferase reporter, HEK293, triplicate | shares compounds with NR2F2 inh | HEK293 NGFI-A luciferase reporter, luminescence | inhibition, % at 8.5 µM | actives 45% (n = 2,500);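 active = mean inhibition over three repeats above a set limit taken from the earlier primary screen, cut at about 38% in these data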;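 also: 100% = cells given the luciferase reporter alone without the COUP-TF2 vector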
# An asterisk follows results filed as active; nt = no result shown; ! = a repeat was not active. Most compounds without a hit are left out; they make up all but 1.1% or so of the library.
SMILES,NCOA1 inh,GalR3 antagonist,NCOA3 inh,NR5A2 inv ag,SRC2 inh,NR2F2 inh,VP16 Luc counter,NR2F2 inh conf
Clc1ccc(-n2ncc3c(NCCN4CCOCC4)ncnc32)cc1,42.0,3.1,57.9,43.2,37.1,55.6*,-29.1,48.2*
COc1ccc(NC(=O)/C(Cl)=C(/Cl)S(=O)Cc2ccccc2)cn1 (stereo not drawn),-58.2,10.0,25.9,68.9,83.8*,61.4*,88.2*,100.0*
O=C(C(c1ccccc1)c1ccccc1)N1CCN(c2ccccn2)CC1,-1.5,-4.5,-1.2,1.3,7.0,18.1,nt,nt
Nc1nc2ncc(CNc3ccc(C(=O)N[C@@H](CCC(=O)O)C(=O)O)cc3)nc2c(=O)[nH]1,-5.8,-6.2,8.4,-17.3,15.5,-6.9,nt,nt
COC(=O)C1=CN(Cc2cccs2)C=C(C(=O)OC)C1c1cccc(OC)c1OC,-5.8,-6.8,10.9,-9.6,-15.2,9.9,nt,nt
CCOc1cc(C(=O)OC(C)C(=O)Nc2ccc(S(N)(=O)=O)cc2)ccc1OCC(=O)N1CCOCC1 (stereo not drawn),-21.8,-4.1,-2.6,-8.8,-16.8,-6.9,nt,nt
Cc1noc(N)c1C(=O)Nc1ccc(F)cc1,-12.9,-0.1,1.4,-8.1,23.0,6.3,nt,nt
NC(=S)NN=C1c2cc(OCCN3CCOCC3)ccc2-c2ccc(OCCN3CCOCC3)cc21,72.5*,-10.4,55.0,75.1*,33.5,68.3*,9.7,80.2*
Cc1occc1C(=O)N/N=C/c1c(O)ccc2ccccc12,-22.0,-9.7,-22.1,-54.7,10.6,-61.0,nt,nt
Clc1ccc2nc(CNc3nc(N4CCOCC4)nc4c3ncn4-c3ccsc3)[nH]c2c1,nt,nt,nt,nt,nt,69.5*,18.6*,45.4*
O=C(Cc1ccccc1Cl)Nc1cccc(S(=O)(=O)N2CCCCCC2)c1,-10.7,-0.9,17.8,-8.8,-1.6,11.0,nt,nt
Cc1ccc(S(=O)(=O)Nc2ccccc2N=Cc2c(F)c(F)c(F)c(F)c2F)cc1,-6.9,-4.1,-2.4,1.4,-15.9,-9.9,nt,nt
O=C(CN1C(=O)c2ccccc2S1(=O)=O)c1ccc(OC(F)F)cc1,35.6,nt,12.0,31.3,nt,nt,nt,nt
CCn1cc(/C=N\NC(=O)c2cc(-c3ccccc3OC)nc3ccccc23)c(C)n1,3.2,5.4,21.4,-0.6,-4.1,-23.6,nt,nt
c1ccn(-c2ccc(-c3noc(CCc4ccncc4)n3)cc2)c1,nt,nt,nt,nt,10.8,50.8*,-24.1,19.9
CCN(CC)S(=O)(=O)c1cccc(NC(=O)Nc2cccc(C(F)(F)F)c2)c1,17.3,-6.1,50.2,35.1,14.9,38.8*,-5.0,12.7
Cc1cc(C)cc(N(C(=O)c2csnn2)C(C(=O)NC(C)(C)C)c2ccccn2)c1 (stereo not drawn),-15.1,-9.0,7.7,4.2,3.5,8.4,nt,nt
COc1ccc(SCCN2CC[C@@H](O)CCC2=O)cc1,4.3,0.0,1.2,12.7,-9.9,-20.2,nt,nt
CNC(=O)CCc1nc(-c2ccc(C(C)(C)C)cc2)no1,-77.8,5.4,-69.5,-89.4,1.9,-14.2,nt,nt
COc1ccc(Cl)cc1NC(=O)CN(C)C(=O)c1cccc(-n2cnnn2)c1,10.6,-5.8,0.1,8.1,2.8,-0.2,nt,nt
CCCCCCn1ccc(=N)cc1,-6.8,1.9,-17.3,35.3,-0.7,76.4*,4.2,49.6*
O=C(CCc1ccc(S(=O)(=O)N2CCOCC2)cc1)Nc1nc(COc2ccccc2)cs1,5.0,-10.2,11.3,14.3,12.3,39.4*,-2.2,17.5
COc1cc(C(=O)Nc2ccc(F)cc2Cl)ccc1OCC(=O)N1CCOCC1,-3.0,0.8,-6.2,2.4,-17.7,-21.2,nt,nt
CCOC(=O)c1ccc(N2C(=O)CC(N3CCOCC3)C2=O)cc1 (stereo not drawn),-11.8,-4.8,-1.6,3.7,-17.3,5.8,nt,nt
CCCn1nnc(NC(=S)NC(=O)c2ccc(-c3ccc(Br)cc3)o2)n1,-3.6,-2.3,9.4,7.0,-0.3,-9.7,nt,nt
SMILES,NCOA1 inh,GalR3 antagonist,NCOA3 inh,NR5A2 inv ag,SRC2 inh,NR2F2 inh,VP16 Luc counter,NR2F2 inh conf
C=CCN(c1ccccc1OC)S(=O)(=O)c1ccc(Cl)c(C(=O)Nc2ccc(N3CCOCC3)cc2)c1,15.4,-6.4,28.4,21.1,2.5,42.5*,4.5,24.6
CCCCCCCCCCCCCCCC[n+]1cccc2ccccc21,27.0,-3.0,61.8*,33.3,-13.2,54.2*,15.4*,63.2*
COC(=O)C12OCC34C(CC5C(C)=C(O)C(=O)CC5(C)C3C(O)C1O)OC(=O)C(OC(=O)C=C(C)C)C24 (stereo not drawn),95.7*,-2.8,93.9*,96.8*,82.6*,92.5*,12.3,85.9*
Cc1scc(C(=O)N/N=C/c2ccc([N+](=O)[O-])o2)c1C,13.8,-0.7,-1.2,49.3,71.4*,50.1*,57.3*,58.9*
O=c1c2cccc3c2c(nn1CN1CCOCC1)-c1ccccc1-3,-7.2,nt,-13.4,-20.4,nt,nt,nt,nt
c1ccc(CCc2nc(-c3ccc(-n4cccc4)cc3)no2)cc1,-0.2,2.7,-22.0,-0.8,-29.3,2.2,nt,nt
CCOC(=O)CS(=O)(=O)c1nc(-c2ccc(F)cc2)cc(C(F)(F)F)n1,-45.1,nt,-10.0,-27.8,nt,nt,nt,nt
COc1ccccc1N1CCN(C(=O)C2CCCN(S(=O)(=O)c3ccc4c(c3)CCCN4C(C)=O)C2)CC1 (stereo not drawn),20.5,-9.1,34.2,10.3,20.9,44.4*,-11.8,26.8
COC(=O)C1=C(N)Oc2cc(C)n(Cc3ccccc3)c(=O)c2C1c1ccccc1 (stereo not drawn),-25.9,-6.4,9.8,27.1,-29.9,10.2,nt,nt
Cc1ccc(NC(=O)N2CCc3ccccc32)cc1,-83.8,-1.7,-81.0,-123.2,-32.0,-30.4,nt,nt
N#Cc1cc2cc3c(cc2nc1SCC(=O)N1CCOCC1)OCCO3,-13.8,-6.6,29.6,26.0,12.5,46.4*,24.2*,59.0*
c1ccc(CN2CCC(CNc3ncnc4ccccc34)C2)cc1 (stereo not drawn),16.6,-6.4,13.4,21.2,32.0,41.1*,-0.7,15.4
Cc1ccc(C(=O)N/N=C\c2ccc([N+](=O)[O-])s2)cn1,5.7,-1.0,18.9,37.8,27.4,39.8*,30.8*,20.2
